# B1: unnamed (peptide)
# chain: YHSRRHPLALGFKYV
# B2: unnamed (peptide)
# chain: RRRRRPHRIERPLSN
# Columns and labels:
# Test in all cases: SPOT peptide array binding signal intensity (averaged, normalized) (arbitrary units (background-subtracted, floor 0; scale differs between SH3 domains)); higher = stronger binding of the SH3 domain to the peptide
# CaNbp2 = target: CaNbp2
# Method: (§1)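 GST-tagged SH3 domains from S. cerevisiae (Sc), A. gossypii (Ag), C. albicans (Ca) and S. pombe (Sp) were incubated at 10 ug/ml overnight at 4 C on cellulose SPOT membranes carrying 292 synthetic 15-mer peptides mined from the S. cerevisiae proteome (cysteines replaced by serines). Binding was detected with anti-GST antibody, HRP secondary and chemiluminescence, quantified with Genespotter, and reported as normalized spot intensities averaged over biological replicates.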
# CaRvs167 = target: CaRvs167
# Method: as §1
# CaRvs167-3 = target: CaRvs167-3
# Method: as §1
# CaSho1 = target: CaSho1
# Method: as §1
# CaSla1-D1-D2 = target: CaSla1-D1-D2
# Method: as §1
# CaSla1-D3 = target: CaSla1-D3
# Method: as §1
# ScAbp1 = target: ScAbp1
# Method: as §1
# ScBbc1 = target: ScBbc1
# Method: as §1
# ScBem1-D1 = target: ScBem1-D1
# Method: as §1
# ScBzz1-D1 = target: ScBzz1-D1
# Method: as §1
# ScBzz1-D2 = target: ScBzz1-D2
# Method: as §1
# ScCyk3 = target: ScCyk3
# Method: as §1
# ScFus1 = target: ScFus1
# Method: as §1
# ScHof1 = target: ScHof1
# Method: as §1
# ScHse1 = target: ScHse1
# Method: as §1
# ScLsb1 = target: ScLsb1
# Method: as §1
# ScLsb2 = target: ScLsb2
# Method: as §1
# ScLsb3 = target: ScLsb3
# Method: as §1
# ScLsb4 = target: ScLsb4
# Method: as §1
# ScMyo3 = target: ScMyo3
# Method: as §1
# ScMyo5 = target: ScMyo5
# Method: as §1
# ScNbp2 = target: ScNbp2
# Method: as §1
# ScPex13 = target: ScPex13
# Method: as §1
# ScRvs167 = target: ScRvs167
# Method: as §1
# ScSho1 = target: ScSho1
# Method: as §1
# ScSla1-D1-D2 = target: ScSla1-D1-D2
# Method: as §1
# ScSla1-D3 = target: ScSla1-D3
# Method: as §1
# SpAbp1-D1 = target: SpAbp1-D1
# Method: as §1
# SpBbc1 = target: SpBbc1
# Method: as §1
# SpBzz1-D1 = target: SpBzz1-D1
# Method: as §1
# SpBzz1-D2 = target: SpBzz1-D2
# Method: as §1
# SpCyk3 = target: SpCyk3
# Method: as §1
# SpHof1 = target: SpHof1
# Method: as §1
# SpHof1-2 = target: SpHof1-2
# Method: as §1
# SpHof1-3 = target: SpHof1-3
# Method: as §1
# SpHse1 = target: SpHse1
# Method: as §1
# SpLsb1 = target: SpLsb1
# Method: as §1
# SpLsb4 = target: SpLsb4
# Method: as §1
# SpMyo1 = target: SpMyo1
# Method: as §1
# SpNbp2 = target: SpNbp2
# Method: as §1
# SpPex13 = target: SpPex13
# Method: as §1
# SpRvs167 = target: SpRvs167
# Method: as §1
# SpSla1-D1-D2 = target: SpSla1-D1-D2
# Method: as §1
# SpSla1-D3 = target: SpSla1-D3
# Method: as §1
# AgAbp1 = target: AgAbp1
# Method: as §1
# AgBbc1 = target: AgBbc1
# Method: as §1
# AgBem1-D1 = target: AgBem1-D1
# Method: as §1
# AgBzz1-D1 = target: AgBzz1-D1
# Method: as §1
# AgBzz1-D2 = target: AgBzz1-D2
# Method: as §1
# AgCyk3 = target: AgCyk3
# Method: as §1
# AgFus1 = target: AgFus1
# Method: as §1
# AgHof1 = target: AgHof1
# Method: as §1
# AgHse1 = target: AgHse1
# Method: as §1
# AgLsb1 = target: AgLsb1
# Method: as §1
# AgLsb4 = target: AgLsb4
# Method: as §1
# AgMyo5 = target: AgMyo5
# Method: as §1
# AgNbp2 = target: AgNbp2
# Method: as §1
# AgRvs167 = target: AgRvs167
# Method: as §1
# AgSho1 = target: AgSho1
# Method: as §1
# AgSla1-D1-D2 = target: AgSla1-D1-D2
# Method: as §1
# AgSla1-D3 = target: AgSla1-D3
# Method: as §1
# CaAbp1-D1 = target: CaAbp1-D1
# Method: as §1
# CaAbp1-D2 = target: CaAbp1-D2
# Method: as §1
# CaBbc1 = target: CaBbc1
# Method: as §1
# CaBem1-D1 = target: CaBem1-D1
# Method: as §1
# CaBzz1-D1 = target: CaBzz1-D1
# Method: as §1
# CaBzz1-D2 = target: CaBzz1-D2
# Method: as §1
# CaCyk3 = target: CaCyk3
# Method: as §1
# CaFus1 = target: CaFus1
# Method: as §1
# CaHof1 = target: CaHof1
# Method: as §1
# CaHse1 = target: CaHse1
# Method: as §1
# CaLsb1 = target: CaLsb1
# Method: as §1
# CaLsb4 = target: CaLsb4
# Method: as §1
# CaMyo5 = target: CaMyo5
# Method: as §1
binder,measurement,setting,value
B1,SPOT peptide array binding signal intensity,CaNbp2,204
same,SPOT peptide array binding signal intensity,CaRvs167,44
same,SPOT peptide array binding signal intensity,CaRvs167-3,103
same,SPOT peptide array binding signal intensity,CaSho1,153
same,SPOT peptide array binding signal intensity,CaSla1-D1-D2,124
same,SPOT peptide array binding signal intensity,CaSla1-D3,23.5
same,SPOT peptide array binding signal intensity,ScAbp1,54
same,SPOT peptide array binding signal intensity,ScBbc1,2.75
same,SPOT peptide array binding signal intensity,ScBem1-D1,58
same,SPOT peptide array binding signal intensity,ScBzz1-D1,1.5
same,SPOT peptide array binding signal intensity,ScBzz1-D2,40.5
same,SPOT peptide array binding signal intensity,ScCyk3,13.5
same,SPOT peptide array binding signal intensity,ScFus1,368
same,SPOT peptide array binding signal intensity,ScHof1,16.5
same,SPOT peptide array binding signal intensity,ScHse1,480
same,SPOT peptide array binding signal intensity,ScLsb1,1.5
same,SPOT peptide array binding signal intensity,ScLsb2,6.5
same,SPOT peptide array binding signal intensity,ScLsb3,≤ 0
same,SPOT peptide array binding signal intensity,ScLsb4,12
same,SPOT peptide array binding signal intensity,ScMyo3,18.8
same,SPOT peptide array binding signal intensity,ScMyo5,24.2
same,SPOT peptide array binding signal intensity,ScNbp2,102
same,SPOT peptide array binding signal intensity,ScPex13,10.5
same,SPOT peptide array binding signal intensity,ScRvs167,31.2
same,SPOT peptide array binding signal intensity,ScSho1,592
same,SPOT peptide array binding signal intensity,ScSla1-D1-D2,65
same,SPOT peptide array binding signal intensity,ScSla1-D3,4.75
same,SPOT peptide array binding signal intensity,SpAbp1-D1,130
same,SPOT peptide array binding signal intensity,SpBbc1,8.75
same,SPOT peptide array binding signal intensity,SpBzz1-D1,122
same,SPOT peptide array binding signal intensity,SpBzz1-D2,2
same,SPOT peptide array binding signal intensity,SpCyk3,3
same,SPOT peptide array binding signal intensity,SpHof1,42.8
same,SPOT peptide array binding signal intensity,SpHof1-2,10.8
same,SPOT peptide array binding signal intensity,SpHof1-3,386
same,SPOT peptide array binding signal intensity,SpHse1,274
same,SPOT peptide array binding signal intensity,SpLsb1,50.5
same,SPOT peptide array binding signal intensity,SpLsb4,≤ 0
same,SPOT peptide array binding signal intensity,SpMyo1,14.5
same,SPOT peptide array binding signal intensity,SpNbp2,53
same,SPOT peptide array binding signal intensity,SpPex13,52
same,SPOT peptide array binding signal intensity,SpRvs167,66.2
same,SPOT peptide array binding signal intensity,SpSla1-D1-D2,1
same,SPOT peptide array binding signal intensity,SpSla1-D3,23.5
B2,SPOT peptide array binding signal intensity,AgAbp1,25
same,SPOT peptide array binding signal intensity,AgBbc1,170
same,SPOT peptide array binding signal intensity,AgBem1-D1,136
same,SPOT peptide array binding signal intensity,AgBzz1-D1,33
same,SPOT peptide array binding signal intensity,AgBzz1-D2,43
same,SPOT peptide array binding signal intensity,AgCyk3,33
same,SPOT peptide array binding signal intensity,AgFus1,322
same,SPOT peptide array binding signal intensity,AgHof1,28.5
same,SPOT peptide array binding signal intensity,AgHse1,833
same,SPOT peptide array binding signal intensity,AgLsb1,4.25
same,SPOT peptide array binding signal intensity,AgLsb4,160
same,SPOT peptide array binding signal intensity,AgMyo5,2.25
same,SPOT peptide array binding signal intensity,AgNbp2,72
same,SPOT peptide array binding signal intensity,AgRvs167,3.17
same,SPOT peptide array binding signal intensity,AgSho1,37.5
same,SPOT peptide array binding signal intensity,AgSla1-D1-D2,354
same,SPOT peptide array binding signal intensity,AgSla1-D3,1
same,SPOT peptide array binding signal intensity,CaAbp1-D1,454
same,SPOT peptide array binding signal intensity,CaAbp1-D2,512
same,SPOT peptide array binding signal intensity,CaBbc1,300
same,SPOT peptide array binding signal intensity,CaBem1-D1,53.5
same,SPOT peptide array binding signal intensity,CaBzz1-D1,96
same,SPOT peptide array binding signal intensity,CaBzz1-D2,34
same,SPOT peptide array binding signal intensity,CaCyk3,147
same,SPOT peptide array binding signal intensity,CaFus1,525
same,SPOT peptide array binding signal intensity,CaHof1,≤ 0
same,SPOT peptide array binding signal intensity,CaHse1,30.5
same,SPOT peptide array binding signal intensity,CaLsb1,1.5
same,SPOT peptide array binding signal intensity,CaLsb4,108
same,SPOT peptide array binding signal intensity,CaMyo5,2
same,SPOT peptide array binding signal intensity,CaNbp2,394
same,SPOT peptide array binding signal intensity,CaRvs167,12
same,SPOT peptide array binding signal intensity,CaRvs167-3,104
same,SPOT peptide array binding signal intensity,CaSho1,674
same,SPOT peptide array binding signal intensity,CaSla1-D1-D2,27
same,SPOT peptide array binding signal intensity,CaSla1-D3,3.5
same,SPOT peptide array binding signal intensity,ScAbp1,16
same,SPOT peptide array binding signal intensity,ScBbc1,124
same,SPOT peptide array binding signal intensity,ScBem1-D1,98
same,SPOT peptide array binding signal intensity,ScBzz1-D1,7.5
same,SPOT peptide array binding signal intensity,ScBzz1-D2,15
same,SPOT peptide array binding signal intensity,ScCyk3,272
same,SPOT peptide array binding signal intensity,ScFus1,396
same,SPOT peptide array binding signal intensity,ScHof1,≤ 0
same,SPOT peptide array binding signal intensity,ScHse1,1290
same,SPOT peptide array binding signal intensity,ScLsb1,11.2
same,SPOT peptide array binding signal intensity,ScLsb2,6
same,SPOT peptide array binding signal intensity,ScLsb3,690
same,SPOT peptide array binding signal intensity,ScLsb4,7.5
same,SPOT peptide array binding signal intensity,ScMyo3,6.5
same,SPOT peptide array binding signal intensity,ScMyo5,3.25
same,SPOT peptide array binding signal intensity,ScNbp2,437
same,SPOT peptide array binding signal intensity,ScPex13,0.5
same,SPOT peptide array binding signal intensity,ScRvs167,29
same,SPOT peptide array binding signal intensity,ScSho1,430
same,SPOT peptide array binding signal intensity,ScSla1-D1-D2,303
same,SPOT peptide array binding signal intensity,ScSla1-D3,11
same,SPOT peptide array binding signal intensity,SpAbp1-D1,143
same,SPOT peptide array binding signal intensity,SpBbc1,7.25
same,SPOT peptide array binding signal intensity,SpBzz1-D1,91
same,SPOT peptide array binding signal intensity,SpBzz1-D2,1.25
same,SPOT peptide array binding signal intensity,SpCyk3,7
same,SPOT peptide array binding signal intensity,SpHof1,217
same,SPOT peptide array binding signal intensity,SpHof1-2,13
same,SPOT peptide array binding signal intensity,SpHof1-3,456
same,SPOT peptide array binding signal intensity,SpHse1,421
same,SPOT peptide array binding signal intensity,SpLsb1,≤ 0
same,SPOT peptide array binding signal intensity,SpLsb4,336
same,SPOT peptide array binding signal intensity,SpMyo1,3
same,SPOT peptide array binding signal intensity,SpNbp2,418
same,SPOT peptide array binding signal intensity,SpPex13,10
same,SPOT peptide array binding signal intensity,SpRvs167,3.83
same,SPOT peptide array binding signal intensity,SpSla1-D1-D2,5
same,SPOT peptide array binding signal intensity,SpSla1-D3,5
